Experiment in all cases: NCI-60 one-dose screen, 48 h (100 = growth as untreated, 0 = no growth, -100 = all killed)
Assay [1] has as its system HCT-15 colon. The conditions noted are these: 10 µM.
The subject of assay [2] is HT29 colon. The conditions noted are these: 10 µM.
In assay [3] the test system is SNB-75 CNS. As to conditions: 10 µM.
The test system of assay [4] is SNB-19 CNS. The conditions noted are these: 10 µM.
Assay [5] concerns PC-3 prostate. The conditions noted are these: 10 µM.
Assay [6] deals with SK-MEL-5 melanoma. The conditions noted are these: 10 µM.
Assay [7] deals with UACC-62 melanoma. The conditions noted are these: 10 µM unless noted.
For assay [8], the system named is LOX IMVI melanoma. As to conditions: 10 µM.
The subject of assay [9] is SK-MEL-28 melanoma. As to conditions: 10 µM.
For assay [10], the system named is SK-MEL-2 melanoma. As to conditions: 10 µM.
The subject of assay [11] is SN12C renal. The conditions noted are these: 10 µM.
Assay [12] has as its system UO-31 renal. As to conditions: 10 µM.
The test system of assay [13] is TK-10 renal. The conditions noted are these: 10 µM unless noted.
For assay [14], the system named is ACHN renal. As to conditions: 10 µM.
In assay [15] the test system is CAKI-1 renal. As to conditions: 10 µM.
Assay [16] relates to A498 renal. The conditions noted are these: 10 µM.
Assay [17] concerns CCRF-CEM leukemia. The conditions noted are these: 10 µM.
For assay [18], the system named is MOLT-4 leukemia. As to conditions: 10 µM.
Assay [19] has as its system U251 CNS. As to conditions: 10 µM.
For assay [20], the system named is EKVX NSCLC. The conditions noted are these: 10 µM.

The panel holds about 83,000 compounds, 20% with a hit somewhere; the sample as a whole holds those more often.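 96-well plates, one dose, 48 hours. Percent growth reported; active if below 10.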 A number with no mark means an inactive call. Calls of active or inactive are those of the source.

As to `C=CCCCCCCCCCOC(C)=O`, the growth in [1] was 114%; in assay [2], 103%; in [3], 101%; in assay [4] it was 98.3%; in assay [5], 95.2%; in assay [6] it was 101%. The growth in [7] is 95.7%; in assay [8] it was 99.2%; in assay [9] it was 112%; in assay [10] it was 98.5%; in [11], 98.8%; in assay [12] it was 92.4%. For the same molecule, the growth in assay [13] was 91.5%; in assay [14], 110%; in assay [15], 104%; in assay [16], 111%; in assay [17], 101%; in assay [18], 103%.

Take `OC1CCCc2ccccc21` (configuration not stated): the growth in assay [1] was 108%; in assay [2], 101%; in assay [3], 88%; in [4] it was 90.8%; in assay [19] it was 108%; in [6], 111%. Further, the growth is 100% in [7]; 104% in assay [8]; 120% in assay [9]; 100% in [20]; 99% in [11]; 60.6% in [12]. Further, the growth in [13] was 86.4%; in assay [14] it was 97.9%; in assay [15] it was 121%; in [16], 120%; in assay [17] it was 94.8%; in assay [18], 105%.

As for `OCc1cccc2ccccc12`, the growth in assay [1] is 101%; in assay [2], 114%; in assay [3], 86.3%; in assay [4], 113%; in assay [19], 108%; in assay [6] it was 118%. Also, the growth is 112% in assay [7]; 102% in assay [8]; 111% in assay [9]; 119% in [20]; 108% in assay [11]; 95.5% in assay [12]. The growth in [13] was 100%; in [14] it was 98.6%; in assay [15], 110%; in assay [16], 109%; in [18] it was 97.5%.

In the case of `CC1(C)/C(=C\CO)C2CCC1C2` (configuration not stated), the growth in [1] was 105%; in assay [2], 109%; in assay [3], 93.2%; in assay [4] it was 106%; in [19], 105%; in assay [6], 102%. For the same molecule, the growth in assay [7] is 97.3%; in assay [8], 107%; in assay [9] it was 115%; in assay [10] it was 105%; in [20], 113%; in assay [11], 99.4%. Moreover, the growth in assay [12] was 78.5%; in assay [13], 89.7%; in assay [14], 112%; in assay [15] it was 102%; in assay [17], 92.3%; in assay [18], 107%.

Turning to `O=C(O)CCC(NC(=O)OCc1ccccc1)C(=O)O` (configuration not stated), the growth in assay [1] is 110%; in assay [2] it was 105%; in [3], 99.5%; in [4] it was 98.1%; in [5], 97%; in [6] it was 101%. Also, the growth in assay [7] was 90.5%; in assay [8] it was 98.9%; in assay [9] it was 109%; in assay [10] it was 105%; in assay [11], 100%; in assay [12], 94.9%. The growth is 93.1% in [13]; 111% in assay [14]; 101% in [15]; 106% in [16]; 101% in assay [17]; 105% in assay [18].

With `Cc1ccc(CCCC(=O)O)c(C)c1`, the growth in assay [1] is 99%; in [2], 98.8%; in assay [3], 79.2%; in [4], 101%; in assay [19], 94.1%; in assay [6], 102%. Further, the growth in [7] is 102%; in assay [8], 99.3%; in assay [9], 98.1%; in [10], 91.1%; in assay [11], 97.9%; in assay [12] it was 90.9%. Further, the growth in assay [13] was 95%; in [14] it was 98.3%; in [15], 99.7%; in [16], 101%; in [18] it was 98.7%.

In the case of `COc1cc(/C=C(\C#N)C(=O)c2ccccc2)ccc1OCc1ccccc1`, the growth in assay [1] was 98.9%; in assay [2] it was 105%; in assay [3], 91.7%; in [4], 100%; in [5], 95.2%; in assay [6], 102%. The growth in assay [7] is 97.2%; in assay [8], 90.9%; in assay [9], 112%; in assay [10] it was 127%; in assay [20], 107%; in assay [11], 102%. The growth is 79.7% in assay [12]; 109% in assay [13]; 102% in [14]; 96.5% in [15]; 87.9% in assay [16]; -32.5% (active) in [17]. Also, in [18], the growth is 106%.

`COc1ccc(OC)c(/C=C2\CCc3ccccc3C2=O)c1`: the growth is 24.3% in assay [1]; 12.8% in assay [2]; 17.4% in assay [3]; 38.6% in assay [4]; 47.6% in assay [5]; 52.9% in [6]. Moreover, the growth in assay [7] was 43.5%; in assay [8], 35.6%; in [9], 64.9%; in [10] it was 43.1%; in assay [20], 50%; in assay [11], 61.7%. The growth in assay [12] is 61.1%; in assay [13], 89.5%; in assay [14], 52.7%; in assay [15], 39.1%; in [16] it was 20.2%; in assay [17], 28.3%. Moreover, in assay [18], the growth is 23%.

Regarding `O=C(O)/C=C/c1ccc2c(c1)CCC2`, the growth in assay [1] was 99.5%; in assay [2], 104%; in assay [3], 100%; in [4] it was 105%; in [19] it was 99.3%; in assay [6], 105%. Further, the growth in assay [7] is 103%; in assay [8], 102%; in assay [9], 104%; in assay [10], 110%; in assay [11] it was 95.4%; in [12], 99.7%. For the same molecule, the growth in assay [13] was 107%; in assay [14] it was 107%; in assay [15], 94.5%; in [16], 111%; in assay [17], 83.5%; in assay [18], 97.1%.

Values taken from PubChem BioAssay (NCI).
